Reference: PubChem BioAssay (NCI)
This is part of a sample that, as a whole, favours compounds with a hit. Of some 79,000 tested, about 15% had one in any assay. The source made the active and inactive calls. Cut-off read from the data, not from the text of the source: active = growth inhibition above about 70%; inactive = the rest.

Legend:
[1] = NCI Yeast Anticancer Drug Screen. Data for the wt2 strain (AID 169);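 note: 0% = growth of vehicle-treated yeast cultures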; conditions: S. cerevisiae wt2 strain growth inhibition, hits give high values
Outline: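 This strain belongs to a panel of yeast strains with defined genetic alterations in DNA damage repair or cell cycle control. Compounds are applied, and growth inhibition is measured against vehicle-treated cultures.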

[2] = NCI Yeast Anticancer Drug Screen. Data for the mlh1 strain (AID 171);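 note: 0% = growth of vehicle-treated control cultures of the same strain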; conditions: S. cerevisiae mlh1 strain growth inhibition, hits give high values
Outline: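 Growth of the mutant yeast strain after compound exposure, expressed as inhibition relative to vehicle-only controls.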

[3] = NCI Yeast Anticancer Drug Screen. Data for the sgs1 strain (AID 173);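 note: 0% = growth of vehicle-only control cultures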; conditions: S. cerevisiae sgs1 mutant, hits give high values
Outline: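 Growth of a yeast strain bearing a defined genetic alteration is measured after compound treatment. Inhibition is expressed relative to vehicle-only controls.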

[4] = NCI Yeast Anticancer Drug Screen. Data for the mlh1 rad18 strain (AID 175); conditions: S. cerevisiae mlh1 rad18 strain growth inhibition, hits give high values
Outline: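 Read-out is yeast growth inhibition, calculated against vehicle-only controls. The compound was applied to a strain engineered with DNA damage repair alterations.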

[5] = NCI Yeast Anticancer Drug Screen. Data for the rad18 strain (AID 177); conditions: S. cerevisiae rad18 mutant growth inhibition, hits give high values
Outline: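 Growth of the mutant yeast strain after compound exposure, normalised to vehicle-only cultures.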

[6] = NCI Yeast Anticancer Drug Screen. Data for the rad52 strain (AID 147);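 note: 0% = growth of vehicle-treated control cultures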; conditions: S. cerevisiae rad52 mutant growth inhibition, hits give high values
Outline: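 Compounds are applied to a genetically defined yeast strain lacking normal DNA damage repair, and inhibition of growth is expressed relative to cultures given vehicle only.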

[7] = NCI Yeast Anticancer Drug Screen. Data for the wt1 strain (AID 149);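 note: 0% = growth of vehicle-treated wt1 cultures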; conditions: S. cerevisiae wt1 strain (SPY 50644) growth inhibition, hits give high values
Outline: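 wt1 strain grown with compound or vehicle; inhibition taken from the growth difference.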

[8] = NCI Yeast Anticancer Drug Screen. Data for the rad50EPP+ strain (AID 151);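 note: 0% = growth of vehicle-treated control cultures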; conditions: S. cerevisiae rad50 mutant strain, hits give high values
Outline: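 Compounds were applied to the rad50EPP+ yeast strain, which bears a defined DNA repair alteration, and growth inhibition was determined relative to vehicle-treated cultures.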

[9] = NCI Yeast Anticancer Drug Screen. Data for the mgt1 strain (AID 153); conditions: S. cerevisiae mgt1 mutant growth inhibition, hits give high values
Outline: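 Strain: mgt1 yeast, one of a set carrying defined DNA damage repair or cell cycle control alterations. Compound-treated growth compared with vehicle.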

[10] = NCI Yeast Anticancer Drug Screen. Data for the rad50 strain (AID 155);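 note: 0% = growth of vehicle-only cultures of the same strain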; conditions: S. cerevisiae rad50 strain growth inhibition, hits give high values
Outline: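 DNA repair mutant yeast, compound exposure, growth read-out; inhibition is taken relative to vehicle.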

[11] = NCI Yeast Anticancer Drug Screen. Data for the mec2-1 strain (AID 157); conditions: S. cerevisiae mec2-1 strain, hits give high values
Outline: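 Strain: mec2-1 (DNA repair/cell cycle alteration). Compound exposure, then growth measured; inhibition expressed relative to vehicle.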

[12] = NCI Yeast Anticancer Drug Screen. Data for the rad14 strain (AID 159);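 note: 0% = growth of vehicle-treated control cultures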; conditions: S. cerevisiae rad14 strain growth inhibition, hits give high values
Outline: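 DNA repair-defective yeast, compound-exposed; % growth inhibition derived by comparison with vehicle-treated controls.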

[13] = NCI Yeast Anticancer Drug Screen. Data for the sgs1 mgt1 strain (AID 161);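 note: 0% = growth of cultures given vehicle only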; conditions: S. cerevisiae sgs1 mgt1 strain, hits give high values
Outline: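 Read-out: growth inhibition vs vehicle controls. Cells: mutant yeast strain deficient in DNA damage repair.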

[14] = NCI Yeast Anticancer Drug Screen. Data for the CLN2oe strain (AID 163);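 note: 0% = growth of vehicle-only control cultures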; conditions: S. cerevisiae CLN2oe strain, hits give high values
Outline: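 Growth of a genetically modified yeast strain is measured after compound exposure and compared with cultures given vehicle alone.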

[15] = NCI Yeast Anticancer Drug Screen. Data for the cln2 rad14 strain (AID 165);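 note: 0% = growth equal to vehicle treated cultures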; conditions: S. cerevisiae cln2 rad14 strain, hits give high values
Outline: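 Compounds are applied to the cln2 rad14 yeast strain, and growth is then compared with that of vehicle-treated cultures to give inhibition.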

[16] = NCI Yeast Anticancer Drug Screen. Data for the bub3 strain (AID 167); conditions: S. cerevisiae bub3 mutant strain, hits give high values
Outline: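 In this screen, a yeast mutant lacking normal mitotic checkpoint function is challenged with compound. Relative growth versus vehicle gives the inhibition value.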

[17] = at 5.0 µM (retest, dose inferred, filed as 0.5)
[18] = at 50.0 µM (retest, dose inferred, filed as 5.0)

Measured: growth inhibition

CSc1nc(C)c(CCOC(C)=O)c(N=P(c2ccccc2)(c2ccccc2)c2ccccc2)n1
active: [1]; at 100.0 µM 92% | [2]; at 100.0 µM 92% | [3]; at 100.0 µM 93% | [4]; at 50.0 µM 94.6% | [5]; at 100.0 µM 91%
inactive: [1]; at 1.2 µM 10% | [1]; at 3.7 µM 3% | [1]; at 11.0 µM -4% | [1]; at 33.0 µM -1% | [2]; at 1.2 µM 12% | [2]; at 3.7 µM 5% | [2]; at 11.0 µM -2% | [2]; at 33.0 µM -2% | [3]; at 1.2 µM 7% | [3]; at 3.7 µM 3% | [3]; at 11.0 µM -4% | [3]; at 33.0 µM -2% | [4]; [17] 0% | [4]; [18] 23% | [5]; at 1.2 µM 16% | [5]; at 3.7 µM 12% | [5]; at 11.0 µM 4% | [5]; at 33.0 µM 3%

COc1nc2c(c(=O)n1C)N=C(c1ccccc1)[C@H](C(CC(=O)c1ccccc1)c1ccccc1)C(c1ccccc1)N2 (some centres undefined)
inactive: [6]; at 1.2 µM -2% | [6]; at 3.7 µM 13% | [6]; at 11.0 µM 34% | [6]; at 33.0 µM 31% | [6]; at 100.0 µM 60% | [7]; at 1.2 µM -27% | [7]; at 3.7 µM -20% | [7]; at 11.0 µM -19% | [7]; at 33.0 µM 6% | [7]; at 100.0 µM 46% | [8]; at 1.2 µM -16% | [8]; at 3.7 µM -30% | [8]; at 11.0 µM -46% | [8]; at 33.0 µM -17% | [8]; at 100.0 µM -35% | [9]; at 1.2 µM -53% | [9]; at 3.7 µM -38% | [9]; at 11.0 µM -9% | [9]; at 33.0 µM 34% | [9]; at 100.0 µM 60% | [10]; at 1.2 µM 6% | [10]; at 3.7 µM 3% | [10]; [17] 65% | [10]; at 11.0 µM 5% | [10]; at 33.0 µM 21% | [10]; at 50.0 µM 52.4% | [10]; at 100.0 µM 55% | [11]; at 1.2 µM -16% | [11]; at 3.7 µM -9% | [11]; [17] 13% | [11]; at 11.0 µM -8% | [11]; at 33.0 µM -4% | [11]; at 50.0 µM 61.5% | [11]; at 100.0 µM 34% | [12]; at 1.2 µM -1% | [12]; at 3.7 µM -10% | [12]; at 11.0 µM -1% | [12]; at 33.0 µM 31% | [12]; at 100.0 µM 57% | [13]; [17] -14% | [13]; [18] 35% | [13]; at 50.0 µM 53.7% | [14]; at 1.2 µM 10% | [14]; at 3.7 µM 1% | [14]; at 11.0 µM 4% | [14]; at 33.0 µM 13% | [14]; at 100.0 µM 43% | [15]; [17] 2% | [15]; [18] -15% | [15]; at 50.0 µM 7.8% | [16]; at 1.2 µM -11% | [16]; at 3.7 µM -34% | [16]; [17] 0% | [16]; at 11.0 µM 9% | [16]; at 33.0 µM 18% | [16]; [18] 23% | [16]; at 50.0 µM 36.4% | [16]; at 100.0 µM 41% | [1]; at 1.2 µM -8% | [1]; at 3.7 µM -8% | [1]; at 11.0 µM -7% | [1]; at 33.0 µM 22% | [1]; at 100.0 µM 46% | [2]; at 1.2 µM -53% | [2]; at 3.7 µM -38% | [2]; at 11.0 µM -9% | [2]; at 33.0 µM 34% | [2]; at 100.0 µM 60% | [3]; at 1.2 µM -9% | [3]; at 3.7 µM -10% | [3]; at 11.0 µM 23% | [3]; at 33.0 µM 40% | [4]; [17] 14% | [4]; [18] 35% | [4]; at 50.0 µM 20.1% | [5]; at 1.2 µM 37% | [5]; at 3.7 µM 47% | [5]; at 11.0 µM 50% | [5]; at 33.0 µM 46% | [5]; at 100.0 µM 67%
active: [10]; [18] 94% | [11]; [18] 94% | [3]; at 100.0 µM 71%

O=[N+]([O-])/C=C/c1cc(Cl)c(/C=C/[N+](=O)[O-])cc1Cl
active: [6]; at 11.0 µM 74% | [6]; at 33.0 µM 91% | [6]; at 100.0 µM 89% | [8]; at 100.0 µM 70% | [9]; at 33.0 µM 96% | [9]; at 100.0 µM 92% | [10]; at 11.0 µM 81% | [10]; at 33.0 µM 97% | [10]; at 50.0 µM 79.7% | [10]; at 100.0 µM 94% | [11]; at 33.0 µM 81% | [11]; at 50.0 µM 73.5% | [11]; at 100.0 µM 85% | [12]; at 11.0 µM 93% | [12]; at 33.0 µM 97% | [12]; at 100.0 µM 92% | [13]; [18] 73% | [13]; at 50.0 µM 74.8% | [14]; at 100.0 µM 73% | [16]; at 11.0 µM 84% | [16]; at 33.0 µM 92% | [16]; [18] 96% | [16]; at 50.0 µM 79.2% | [16]; at 100.0 µM 91% | [1]; at 33.0 µM 91% | [2]; at 33.0 µM 96% | [2]; at 100.0 µM 92% | [4]; [18] 77% | [5]; at 11.0 µM 78% | [5]; at 33.0 µM 95% | [5]; at 100.0 µM 89%
inactive: [6]; at 1.2 µM 35% | [6]; at 3.7 µM 55% | [7]; at 1.2 µM 25% | [7]; at 3.7 µM 32% | [7]; at 11.0 µM 43% | [7]; at 33.0 µM 42% | [7]; at 100.0 µM 37% | [8]; at 1.2 µM 13% | [8]; at 3.7 µM 19% | [8]; at 11.0 µM 35% | [8]; at 33.0 µM 66% | [9]; at 1.2 µM 36% | [9]; at 3.7 µM 48% | [9]; at 11.0 µM 68% | [10]; at 1.2 µM 33% | [10]; at 3.7 µM 55% | [10]; [17] 3% | [10]; [18] 53% | [11]; at 1.2 µM 39% | [11]; at 3.7 µM 59% | [11]; [17] 18% | [11]; at 11.0 µM 65% | [11]; [18] 56% | [12]; at 1.2 µM 25% | [12]; at 3.7 µM 68% | [13]; [17] 23% | [14]; at 1.2 µM 22% | [14]; at 3.7 µM 32% | [14]; at 11.0 µM 49% | [14]; at 33.0 µM 69% | [15]; [17] 22% | [15]; [18] 60% | [15]; at 50.0 µM 62.1% | [16]; at 1.2 µM 28% | [16]; at 3.7 µM 37% | [16]; [17] 43% | [1]; at 1.2 µM 8% | [1]; at 3.7 µM 34% | [1]; at 11.0 µM 68% | [1]; at 100.0 µM 69% | [2]; at 1.2 µM 36% | [2]; at 3.7 µM 48% | [2]; at 11.0 µM 68% | [3]; at 1.2 µM 22% | [3]; at 3.7 µM 16% | [3]; at 11.0 µM 14% | [3]; at 33.0 µM 52% | [3]; at 100.0 µM 32% | [4]; [17] 16% | [4]; at 50.0 µM 56.4% | [5]; at 1.2 µM 19% | [5]; at 3.7 µM 51%
